Results taken from PubChem BioAssay (NCATS).
Records with an inconclusive call do not appear. Entries that show only a call come without a potency. Calls of active or inactive are those of the source. Calls come from the whole dose curve; as a rule, active = well fitted inhibition curve with a large enough effect; inconclusive = small, poorly fitted or top-dose-only effect; inactive = no such curve, though single readings can be large or run the other way.

target: Cytochrome P450 3A7 (Homo sapiens) (UniProt P24462); test: Cytochrome P450 family 3 subfamily A member 7 (CYP3A7) small molecule antagonists: luciferase biochemical qHTS assay (AID 1963596); conditions: P450-Glo CYP3A7 enzyme luminescence, 1 h; series mostly up to 57.4 µM; note: nearly all actives have a fitted effect of over 40% in size
In short: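 In this luminescent screen, enzyme and proluciferin substrate meet test compound for 10 min before NADPH regeneration solution drives a 1 h room-temperature reaction; detection reagent halts turnover and luminescence is read 20 min later.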

Sequence of Cytochrome P450 3A7 (Homo sapiens) (P24462 whole entry, looked up): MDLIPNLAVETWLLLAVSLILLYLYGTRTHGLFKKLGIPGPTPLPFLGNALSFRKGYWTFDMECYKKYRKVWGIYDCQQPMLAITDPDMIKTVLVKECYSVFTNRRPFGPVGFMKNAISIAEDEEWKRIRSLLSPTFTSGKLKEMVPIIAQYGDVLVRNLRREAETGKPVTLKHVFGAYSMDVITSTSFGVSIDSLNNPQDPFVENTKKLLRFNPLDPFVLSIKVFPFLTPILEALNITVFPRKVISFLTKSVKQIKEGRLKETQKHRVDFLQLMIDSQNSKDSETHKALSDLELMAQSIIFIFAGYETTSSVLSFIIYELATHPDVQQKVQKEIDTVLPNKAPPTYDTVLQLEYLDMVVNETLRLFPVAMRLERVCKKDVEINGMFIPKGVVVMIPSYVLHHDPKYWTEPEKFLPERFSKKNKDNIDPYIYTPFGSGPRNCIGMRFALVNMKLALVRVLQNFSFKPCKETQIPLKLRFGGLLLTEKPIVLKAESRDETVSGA

SMILES	Potency
CC1(C)S[C@@H]2[C@H](NC(=O)C(c3ccccc3)S(=O)(=O)O)C(=O)N2[C@H]1C(=O)O (some centres not stated)	inactive
Cn1cc(S(C)=O)c(=O)c2ccc(F)cc21 (configuration not stated)	inactive
CC(C)(C)c1ccc(C(=O)CCCCl)cc1	inactive
Cc1cccc(C(=O)O)c1O	inactive
CCCCN(CCN(CCCC)C(=O)N1CCOCC1)C(=O)N1CCOCC1	inactive
CN/C(=C\[N+](=O)[O-])NCCSCc1csc(CN(C)C)n1	inactive
O=C(O)c1cn(C2CC2)c2cc(Cl)c(F)cc2c1=O	inactive
Cc1nc([N+](=O)[O-])cn1-c1ccc([N+](=O)[O-])cc1	inactive
CN(C)C(=O)CNC(=O)Cc1ccccc1	inactive
Cn1c(=O)c2c(ncn2CC(=O)O)n(C)c1=O	inactive
O=C1CC2(CCCC2)CC(=O)N1	inactive
CN=C(N)NC(=O)Nc1c(C)cccc1C	inactive
O=C(Nc1cccnc1)c1cc(-c2ccnc(F)c2)ccc1OCc1ccccc1	inactive
C=CCN1C[C@H](C(=O)N(CCCN(C)C)C(=O)NCC)C[C@@H]2c3cccc4[nH]cc(c34)C[C@H]21	inactive
O=C(Oc1ccccc1)c1cccc(C(=O)Oc2ccccc2)c1	inactive
CCOC(=O)c1ccc(O)cc1	inactive
OCC(O)CS (configuration not stated)	inactive
COc1ccccc1OCC1CNC(=O)O1 (configuration not stated)	inactive
NCCO	inactive
CCO/C([O-])=N/c1c[n+](N2CCOCC2)no1	inactive
O=C(O)CCc1nc2ccccc2[nH]1	inactive
O=c1[nH]c(=O)n([C@H]2O[C@H](CO)[C@@H](O)[C@@H]2O)cc1/C=C\Br	inactive
